Test results from PubChem BioAssay (Tox21).
Records with an inconclusive call do not appear. Where a call stands in place of a potency, no number is given. The source made the active and inactive calls. Unless noted, calls come from the whole dose curve; as a rule, active = well fitted curve in the direction sought with a large enough effect in the repeat runs; inconclusive = weak or mixed curves; inactive = no such curve, though single readings can be large; an effect the other way counts as inactive or inconclusive.

Key:
[1] = qHTS assay to identify small molecule agonists of the RXR signaling pathway - cell viability counter screen (AID 1159529); note: nearly all actives have a fitted effect of over 50% in size
Method in brief: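 CellTiter-Glo luminescence gave viability in the wells also read for beta-lactamase. Cells (RXR-alpha-UAS-bla HEK 293T, 2% charcoal-stripped FBS medium) had 5 hr plating, then 16 hr compound exposure at 37 C; tetraoctyl ammonium bromide served as positive control.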

[2] = qHTS assay to identify small molecule antagonists of the retinoid acid receptor (RAR) signaling pathway - cell viability counter screen (AID 1159551); note: nearly all actives have a fitted effect of over 35% in size
Method in brief: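 Cytotoxicity counter screen: ATP content quantified by CellTiter-Glo luminescence in C3RL4 cells treated 6 hr at 37 C with compound and retinol (1 uM final). Cells plated at 1,000/well and cultured overnight before dosing.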

[3] = qHTS assay to identify small molecule antagonists of the retinoic acid receptor (RAR) signaling pathway (AID 1159552; note: nearly all actives have a fitted effect of over 50% in size)
Method in brief: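 Luminescent RARE reporter read-out in C3RL4 cells: 6 hr co-treatment at 37 C of test compounds with retinol at 1 uM final. Cells plated overnight beforehand; luciferase reagent incubated 30 min at room temperature before reading.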

[4] = qHTS assay to identify small molecule agonists of the retinoic acid receptor (RAR) signaling pathway (AID 1159553); details: C3RL4 RARE luciferase reporter, agonist, 6 h; activation: at 73.3 µM (top of the series) unless noted
Method in brief: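 Luminescence was measured 30 min after luciferase reagent addition at room temperature. Before that, C3RL4 reporter cells (1,000 per well, plated overnight) were treated with compound for 6 hr at 37 C and 5% CO2.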

[5] = qHTS assay to identify small molecule antagonists of the estrogen related receptor (ERR) signaling pathway from Tox21 library - cell viability counter screen (AID 1224834); note: nearly all actives have a fitted effect of over 30% in size
Method in brief: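 CellTiter-Fluor fluorescence, read after 30 min at 37 C, measures viability of ERR cells. Cells plated at 2,000/well and incubated 6 h before pin-tool compound addition, then exposed 17.5 hours at 37 C.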

[6] = biological target: Luciferin 4-monooxygenase (Photinus pyralis) (UniProt P08659); assay: qHTS assay to identify small molecule inhibitors of firefly luciferase (AID 1224835); note: nearly all actives have a fitted effect of over 25% in size; note: potency is the fitted concentration of half-maximal effect
Luciferin 4-monooxygenase (Photinus pyralis), sequence (P08659 whole entry, looked up): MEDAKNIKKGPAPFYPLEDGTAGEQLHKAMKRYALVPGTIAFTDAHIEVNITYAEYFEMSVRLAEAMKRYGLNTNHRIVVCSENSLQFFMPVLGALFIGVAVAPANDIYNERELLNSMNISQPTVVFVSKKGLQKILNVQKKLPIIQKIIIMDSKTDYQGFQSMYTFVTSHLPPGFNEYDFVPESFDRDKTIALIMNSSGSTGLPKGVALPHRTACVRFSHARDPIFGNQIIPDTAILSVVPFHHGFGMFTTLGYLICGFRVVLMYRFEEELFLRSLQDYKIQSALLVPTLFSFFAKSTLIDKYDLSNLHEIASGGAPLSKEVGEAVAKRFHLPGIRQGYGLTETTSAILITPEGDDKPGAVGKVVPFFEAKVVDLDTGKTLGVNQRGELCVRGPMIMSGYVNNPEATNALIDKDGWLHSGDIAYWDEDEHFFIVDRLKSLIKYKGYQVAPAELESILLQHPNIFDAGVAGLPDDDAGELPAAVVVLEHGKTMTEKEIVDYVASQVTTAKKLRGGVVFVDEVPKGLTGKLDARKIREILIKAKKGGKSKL
Method in brief: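 Quantitative HTS format; KM concentrations of both substrates. Purified P. pyralis FLuc activity quantified from luminescence images.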

[7] = qHTS assay to identify small molecule agonists of the constitutive androstane receptor (CAR) signaling pathway - cell viability counter screen (AID 1224836); note: nearly all actives have a fitted effect of over 45% in size
Method in brief: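 Cell viability multiplexed with the CAR agonist screen: CellTiter-Fluor fluorescence after 23 hr at 37 C. HepG2-CYP2B6-hCAR cells got compounds at 15 concentrations with PK11195 at 0.75 uM final.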

[8] = qHTS assay to identify small molecule antagonists of the constitutive androstane receptor (CAR) signaling pathway - cell viability counter screen (AID 1224837); note: nearly all actives have a fitted effect of over 45% in size
Method in brief: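 Cytotoxicity counter-screen: CellTiter-Fluor fluorescence after 23 h compound exposure (15-point qHTS) in double-stable HepG2-CYP2B6-hCAR cells, with 50 nM CITCO added.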

[9] = biological target: Nuclear receptor subfamily 1 group I member 3 (Homo sapiens) (UniProt Q14994); assay: qHTS assay to identify small molecule antagonists of the constitutive androstane receptor (CAR) signaling pathway (AID 1224838);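 note: HepG2 cells stably expressing hCAR with CYP2B6 luciferase reporter stimulated by CITCO; nearly all actives have a fitted effect of over 40% in size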
Nuclear receptor subfamily 1 group I member 3 (Homo sapiens), sequence (Q14994 whole entry, looked up): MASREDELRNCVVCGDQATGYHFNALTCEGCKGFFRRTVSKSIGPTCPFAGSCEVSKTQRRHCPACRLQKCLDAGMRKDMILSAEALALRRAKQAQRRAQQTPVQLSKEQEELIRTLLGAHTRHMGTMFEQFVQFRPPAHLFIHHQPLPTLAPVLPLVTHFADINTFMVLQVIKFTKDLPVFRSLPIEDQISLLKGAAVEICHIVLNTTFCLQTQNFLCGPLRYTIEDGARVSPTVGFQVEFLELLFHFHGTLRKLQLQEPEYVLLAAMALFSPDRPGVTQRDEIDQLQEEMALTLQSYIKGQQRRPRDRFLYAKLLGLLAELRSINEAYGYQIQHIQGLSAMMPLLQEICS
Method in brief: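 Antagonism measured as luciferase signal (ONE-Glo, 30 min, room temperature) in CAR-stimulated cells: HepG2-CYP2B6-hCAR double-stable line exposed 24 hr at 37 C to compound in a 15-point series plus 50 nM CITCO.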

[10] = qHTS assay to identify small molecule antagonists of the estrogen related receptor signaling pathway with the pleiotropic PPARgamma coactivator (PGC) from Tox21 10K library - cell viability counter screen (AID 1224840; active = well fitted cell-killing curve with a large enough effect in the repeat runs, not every such curve was filed as active; note: nearly all actives have a fitted effect of over 40% in size)
Method in brief: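 Counter-screen for cytotoxicity: after 17.5 h compound exposure at 37 C, CellTiter-Fluor reagent added to PGC/ERR cells for 30 min and fluorescence read. Cells were seeded at 2,000 per well 6 h before dosing.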

[11] = qHTS assay to identify small molecule agonists of the hypoxia (HIF-1) signaling pathway - cell viability counter screen (AID 1224844; calls by dose curve; note: nearly all actives have a fitted effect of over 50% in size)
Method in brief: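 Cytotoxicity measured by CellTiter-Glo ATP luminescence in the wells also read for beta-lactamase signal. Cells were HRE-bla ME-180 (2,000/well, 0.5% dialyzed FBS), exposed to compounds for 17 h at 37C.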

[12] = biological target: Nuclear receptor subfamily 1 group I member 3 (Homo sapiens) (UniProt Q14994); assay: qHTS assay to identify small molecule agonists of the constitutive androstane receptor (CAR) signaling pathway (AID 1224839);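 note: HepG2 cells stably carrying human CAR and a CYP2B6 luciferase reporter; nearly all actives have a fitted effect of over 15% in size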
Method in brief: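 Luminescent ONE-Glo read-out after 24 hr, 37 C exposure of double-stable HepG2-CYP2B6-hCAR reporter cells to a 15-point compound series, in the presence of 0.75 uM PK11195 (final).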

[13] = biological target: Thyrotropin receptor (Homo sapiens) (UniProt P16473); assay: qHTS assay to identify small molecule agonists of the thyroid stimulating hormone receptor (TSHR) signaling pathway (AID 1224843; calls by dose curve; note: nearly all actives have a fitted effect of over 45% in size)
Thyrotropin receptor (Homo sapiens), sequence (P16473 whole entry, looked up): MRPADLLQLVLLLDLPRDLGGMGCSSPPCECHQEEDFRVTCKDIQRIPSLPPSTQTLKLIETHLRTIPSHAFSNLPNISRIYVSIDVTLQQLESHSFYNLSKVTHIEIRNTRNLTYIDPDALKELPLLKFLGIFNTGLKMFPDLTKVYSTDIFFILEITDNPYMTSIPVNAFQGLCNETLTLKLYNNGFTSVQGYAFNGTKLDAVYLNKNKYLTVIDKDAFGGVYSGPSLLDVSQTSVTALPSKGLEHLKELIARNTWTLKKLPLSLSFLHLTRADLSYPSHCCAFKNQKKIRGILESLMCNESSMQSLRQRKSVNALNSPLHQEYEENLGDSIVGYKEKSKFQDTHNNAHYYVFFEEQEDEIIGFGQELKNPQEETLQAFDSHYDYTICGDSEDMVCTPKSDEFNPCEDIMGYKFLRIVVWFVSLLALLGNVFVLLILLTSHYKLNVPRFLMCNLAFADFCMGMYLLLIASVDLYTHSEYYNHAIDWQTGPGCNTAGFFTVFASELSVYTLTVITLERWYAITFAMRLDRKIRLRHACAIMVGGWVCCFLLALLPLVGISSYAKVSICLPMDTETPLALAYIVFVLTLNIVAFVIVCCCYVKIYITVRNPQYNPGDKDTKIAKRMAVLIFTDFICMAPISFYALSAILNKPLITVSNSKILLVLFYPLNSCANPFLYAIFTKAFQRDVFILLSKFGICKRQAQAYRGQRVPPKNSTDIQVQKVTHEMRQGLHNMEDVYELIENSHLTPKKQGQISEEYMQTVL
Method in brief: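 Using 15 concentrations per compound in triplicate, cAMP production was monitored in TSHR-HEK293 cells after 30 min compound incubation at RT; HTRF reagents followed, with fluorescence intensity recorded after 1 h.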

[14] = qHTS assay to identify small molecule antagonists of the estrogen related receptor signaling pathway with the pleiotropic PPARgamma coactivator (PGC) from Tox21 10K library (AID 1224841; call rule not given here; note: actives are mostly falling curves and most rising ones were filed inactive; nearly all actives have a fitted effect of over 50% in size)
Method in brief: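 Luminescence (One-Glo, 30 min at room temperature) after 18 h compound treatment at 37 C of PGC/ERR reporter cells plated at 2,000 cells/well and settled 6 h beforehand.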

[15] = qHTS assay to identify small molecule agonists of the estrogen related receptor signaling pathway with the pleiotropic PPARgamma coactivator (PGC) from Tox21 10K library (AID 1224842); note: nearly all actives have a fitted effect of over 15% in size
Method in brief: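 PGC/ERR reporter cells (NTP line) were seeded 2,000 per well, rested 6 h at 37 C/5% CO2, then pin-dosed with compounds in DMSO for 18 h at 37 C; luciferase read by One-Glo luminescence after 30 min at room temperature.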

| SMILES | Potency [1] | Potency [2] | Potency [3] | Potency [4] | Potency [5] | Potency [6] | Potency [7] | Potency [8] | Potency [9] | Potency [10] | Potency [11] | Potency [12] | Potency [13] | Potency [14] | Potency [15] |
| --- | --- | --- | --- | --- | --- | --- | --- | --- | --- | --- | --- | --- | --- | --- | --- |
| CCCCNS(=O)(=O)c1ccc(C)cc1 | inactive | inactive | inactive | inactive | inactive | inactive | inactive | inactive | inactive | inactive | inactive | – | – | – | – |
| CCCC(=O)OCCc1ccccc1 | inactive | inactive | inactive | inactive | inactive | 79.6 µM (active) | inactive | inactive | inactive | inactive | inactive | inactive | inactive | – | – |
| CC(C(=O)O)c1ccc2c(c1)[nH]c1ccc(Cl)cc12 (stereo not given) | inactive | inactive | inactive | inactive | inactive | 34.7 µM (active) | inactive | inactive | inactive | inactive | inactive | inactive | inactive | – | – |
| C#Cc1ccc(-c2ccccc2F)cc1 | inactive | inactive | inactive | inactive | inactive | 30.9 µM (active) | inactive | inactive | inactive | – | inactive | inactive | – | – | – |
| CCCC[P+](C)(CCCC)CCCC | inactive | inactive | inactive | inactive | inactive | inactive | inactive | inactive | – | inactive | inactive | inactive | inactive | – | – |
| CCOC(=O)NNc1ccc(N(CC)CC(C)O)nn1 (stereo not given) | inactive | inactive | inactive | inactive | inactive | inactive | inactive | inactive | – | inactive | – | inactive | inactive | inactive | inactive |
| CCN(CCN)c1cccc(C)c1 | inactive | inactive | inactive | inactive | inactive | inactive | inactive | inactive | inactive | inactive | inactive | inactive | inactive | inactive | inactive |
| CC(=O)c1ccc(C(C)=O)cc1 | inactive | inactive | inactive | inactive | inactive | inactive | inactive | inactive | inactive | inactive | inactive | inactive | inactive | inactive | inactive |
| Cc1cccc2cccnc12 | inactive | inactive | inactive | inactive | inactive | inactive | inactive | inactive | inactive | inactive | inactive | inactive | inactive | inactive | inactive |
| OC/C=C/CO | inactive | inactive | inactive | inactive | inactive | inactive | inactive | inactive | inactive | inactive | – | inactive | inactive | – | – |
